The results in this text go back to PubChem BioAssay (NCI).

Each structure is given as a SMILES string. This is part of a sample that, as a whole, favours compounds with a hit. Of some 79,000 tested, about 15% had one in any assay. Values without a mark were called inactive. The source made the active and inactive calls. Cut-off read from the data, not from the text of the source: active = growth inhibition above about 70%; inactive = the rest.

A short description of assay [1]: NCI Yeast Anticancer Drug Screen. Data for the rad50 strain (AID 155).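 Note: 0% = growth of vehicle-only cultures of the same strain.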 The following applies: S. cerevisiae rad50 strain growth inhibition, hits give high values. The method in brief:
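Relative growth inhibition (compound vs vehicle) was measured in yeast with a defined repair-gene alteration.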

Assay [2] is described as follows: NCI Yeast Anticancer Drug Screen. Data for the mec2-1 strain (AID 157). The following applies: S. cerevisiae mec2-1 strain, hits give high values. A digest of the protocol: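 mec2-1 yeast strain, carrying an alteration in DNA damage repair or cell cycle control, was exposed to compounds; growth inhibition was measured relative to vehicle-treated controls.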
A short description of assay [3]: NCI Yeast Anticancer Drug Screen. Data for the sgs1 mgt1 strain (AID 161).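 Note: 0% = growth of cultures given vehicle only.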 The following applies: S. cerevisiae sgs1 mgt1 strain, hits give high values. A digest of the protocol: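 Percent growth inhibition was derived by comparing compound-exposed mutant yeast with vehicle-exposed cultures. The strain carries alterations in DNA damage repair.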
A short description of assay [4]: NCI Yeast Anticancer Drug Screen. Data for the cln2 rad14 strain (AID 165).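 Note: 0% = growth equal to vehicle treated cultures.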 The following applies: S. cerevisiae cln2 rad14 strain, hits give high values. The method in brief:
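Yeast carrying cln2 and rad14 alterations (cell cycle control and DNA damage repair) were exposed to compounds. Growth inhibition was measured against vehicle-treated controls.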

Assay [5] can be described thus: NCI Yeast Anticancer Drug Screen. Data for the bub3 strain (AID 167). The following applies: S. cerevisiae bub3 mutant strain, hits give high values. The method in brief:
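Screening used yeast with an engineered genetic alteration affecting cell cycle control. Compound-exposed cultures were compared with vehicle cultures, and reduced growth was taken as inhibition.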

Assay [6] in a line: NCI Yeast Anticancer Drug Screen. Data for the mlh1 rad18 strain (AID 175). The following applies: S. cerevisiae mlh1 rad18 strain growth inhibition, hits give high values. A digest of the protocol: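 Growth inhibition of the yeast strain was measured after compound exposure and expressed relative to vehicle-treated controls. The strain carries defined defects in DNA damage repair.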

[7] abbreviates: at 5.0 µM (retest, dose inferred, filed as 0.5).
Setting [8] is: at 50.0 µM (retest, dose inferred, filed as 5.0).

With `O=c1[nH]c2c([N+](=O)[O-])cc(Cl)cc2nc1/C=C(\O)c1ccc(Cl)cc1`, the growth inhibition in assay [1] (setting [7]) was -16%; in assay [1] (setting [8]) it was 91% (active); in assay [1] (at 50.0 µM), 96.8% (active); in assay [2] (setting [7]) it was 20%; in assay [2] (setting [8]) it was 87% (active); in assay [2] (at 50.0 µM), 95.3% (active). The growth inhibition was -3% in assay [3] (setting [7]); 78% (active) in assay [3] (setting [8]); 95.3% (active) in assay [3] (at 50.0 µM); -27% in assay [4] (setting [7]); 83% (active) in assay [4] (setting [8]); 65% in assay [4] (at 50.0 µM). For the same compound, the growth inhibition in assay [5] (setting [7]) was 17%; in assay [5] (setting [8]) it was 87% (active); in assay [5] (at 50.0 µM), 89.8% (active); in assay [6] (setting [7]), 13%; in assay [6] (setting [8]) it was 95% (active); in assay [6] (at 50.0 µM), 97.2% (active).

For the compound `CC(C)CN(CC(C)C)CN1C(=O)/C(=C/c2ccc([N+](=O)[O-])cc2)SC1=S`, the growth inhibition in assay [1] (setting [7]) was 16%; in assay [1] (setting [8]), 53%; in assay [1] (at 50.0 µM), 63.2%; in assay [2] (setting [7]) it was 8%; in assay [2] (setting [8]), 61%; in assay [2] (at 50.0 µM), 40.3%. The growth inhibition in assay [3] (setting [7]) is 11%; in assay [3] (setting [8]), 59%; in assay [3] (at 50.0 µM), 67.7%; in assay [4] (setting [7]), 37%; in assay [4] (setting [8]), 44%; in assay [4] (at 50.0 µM), 46.9%. In addition, the growth inhibition is 4% in assay [5] (setting [7]); 37% in assay [5] (setting [8]); 41.2% in assay [5] (at 50.0 µM); 26% in assay [6] (setting [7]); 66% in assay [6] (setting [8]); 71.2% (active) in assay [6] (at 50.0 µM).

Regarding `C/C(=N\NC(=S)N/N=C(\C)c1ccccn1)c1ccccn1`, the growth inhibition in assay [1] (setting [7]) was 93% (active); in assay [1] (setting [8]) it was 99% (active); in assay [1] (at 50.0 µM), 88.2% (active); in assay [2] (setting [7]), 90% (active); in assay [2] (setting [8]) it was 99% (active); in assay [2] (at 50.0 µM) it was 91.5% (active). Besides, the growth inhibition in assay [3] (setting [7]) is 88% (active); in assay [3] (setting [8]), 99% (active); in assay [3] (at 50.0 µM), 84.7% (active); in assay [4] (setting [7]) it was 93% (active); in assay [4] (setting [8]) it was 98% (active); in assay [4] (at 50.0 µM), 88.2% (active). Further, the growth inhibition in assay [5] (setting [7]) was 95% (active); in assay [5] (setting [8]), 99% (active); in assay [5] (at 50.0 µM) it was 87.9% (active); in assay [6] (setting [7]) it was 93% (active); in assay [6] (setting [8]), 99% (active); in assay [6] (at 50.0 µM), 83% (active).

On to `N#Cc1sc2c(c1OC(=O)c1ccc(Cl)cc1)c(=O)n(-c1ccccc1)c(=S)n2-c1ccccc1`, for which the growth inhibition in assay [1] (setting [7]) was -4%; in assay [1] (setting [8]) it was -16%; in assay [1] (at 50.0 µM) it was 1.5%; in assay [2] (setting [7]), 5%; in assay [2] (setting [8]), -24%; in assay [2] (at 50.0 µM), 2.4%. Besides, the growth inhibition in assay [3] (setting [7]) is -3%; in assay [3] (setting [8]) it was 0%; in assay [3] (at 50.0 µM) it was -0.45%; in assay [4] (setting [7]) it was 5%; in assay [4] (setting [8]) it was 6%; in assay [4] (at 50.0 µM), 34.5%. Further, the growth inhibition in assay [5] (setting [7]) is -3%; in assay [5] (setting [8]), 2%; in assay [5] (at 50.0 µM), 4.95%; in assay [6] (setting [7]), -2%; in assay [6] (setting [8]), 1%; in assay [6] (at 50.0 µM) it was -7.35%.

As for `O=C1CCCCO1`, the growth inhibition in assay [1] (setting [7]) was 1%; in assay [1] (setting [8]) it was 3%; in assay [1] (at 50.0 µM) it was -15.8%; in assay [2] (setting [7]) it was -1%; in assay [2] (setting [8]), -3%; in assay [2] (at 50.0 µM), -19.4%. The growth inhibition in assay [3] (setting [7]) is 0%; in assay [3] (setting [8]), -4%; in assay [3] (at 50.0 µM), -27.1%; in assay [4] (setting [7]) it was 3%; in assay [4] (setting [8]) it was -2%; in assay [4] (at 50.0 µM) it was 19.4%. The growth inhibition in assay [5] (setting [7]) is -1%; in assay [5] (setting [8]), -3%; in assay [5] (at 50.0 µM) it was -43.3%; in assay [6] (setting [7]), 0%; in assay [6] (setting [8]), 1%; in assay [6] (at 50.0 µM) it was -4.85%.

Take `O=C(/C=N/O)c1c(-c2ccccc2)[nH]c(-c2ccccc2)c1-c1ccccc1`: the growth inhibition is 4% in assay [1] (setting [7]); 75% (active) in assay [1] (setting [8]); 94.2% (active) in assay [1] (at 50.0 µM); 5% in assay [2] (setting [7]); 77% (active) in assay [2] (setting [8]); 77.8% (active) in assay [2] (at 50.0 µM). Besides, the growth inhibition is 7% in assay [3] (setting [7]); 90% (active) in assay [3] (setting [8]); 96.3% (active) in assay [3] (at 50.0 µM); 1% in assay [4] (setting [7]); 33% in assay [4] (setting [8]); 91% (active) in assay [4] (at 50.0 µM). In addition, the growth inhibition in assay [5] (setting [7]) was 11%; in assay [5] (setting [8]), 13%; in assay [5] (at 50.0 µM) it was 85.7% (active); in assay [6] (setting [7]), 31%; in assay [6] (setting [8]) it was 93% (active); in assay [6] (at 50.0 µM), 96% (active).

Turning to `CN(C)CC(C)(CN(C)C)C(=O)/C=C/c1ccc(Cl)c(Cl)c1`, the growth inhibition in assay [1] (setting [7]) is 27%; in assay [1] (setting [8]) it was 98% (active); in assay [1] (at 50.0 µM), 99.7% (active); in assay [2] (setting [7]), 18%; in assay [2] (setting [8]), 99% (active); in assay [2] (at 50.0 µM) it was 99.8% (active). The growth inhibition in assay [3] (setting [7]) is 38%; in assay [3] (setting [8]), 98% (active); in assay [3] (at 50.0 µM) it was 99.8% (active); in assay [4] (setting [7]) it was 13%; in assay [4] (setting [8]) it was 99% (active); in assay [4] (at 50.0 µM), 99% (active). Besides, the growth inhibition was 12% in assay [5] (setting [7]); 100% (active) in assay [5] (setting [8]); 99.5% (active) in assay [5] (at 50.0 µM); 41% in assay [6] (setting [7]); 99% (active) in assay [6] (setting [8]); 99.6% (active) in assay [6] (at 50.0 µM).

Consider `O=[N+]([O-])c1ccc(N/N=C/CCCCCCCCCCBr)c([N+](=O)[O-])c1`, for which the growth inhibition in assay [1] (setting [7]) is -4%; in assay [1] (setting [8]), -3%; in assay [1] (at 50.0 µM), 24.8%; in assay [2] (setting [7]), -2%; in assay [2] (setting [8]) it was 1%; in assay [2] (at 50.0 µM), 10.4%. The growth inhibition in assay [3] (setting [7]) is -5%; in assay [3] (setting [8]), 0%; in assay [3] (at 50.0 µM), 2.4%; in assay [4] (setting [7]), -4%; in assay [4] (setting [8]), -6%; in assay [4] (at 50.0 µM), 9.15%. Besides, the growth inhibition in assay [5] (setting [7]) is -5%; in assay [5] (setting [8]), 1%; in assay [5] (at 50.0 µM), 50.3%; in assay [6] (setting [7]), -1%; in assay [6] (setting [8]) it was -2%; in assay [6] (at 50.0 µM), 21.4%.

In the case of `COC1=CC(=O)c2c(O)c3c(c(O)c2C1=O)C=C(C)OC3O` (configuration not stated), the growth inhibition in assay [1] (setting [7]) was -3%; in assay [1] (setting [8]), 34%; in assay [1] (at 50.0 µM) it was 85.5% (active); in assay [2] (setting [7]), -2%; in assay [2] (setting [8]), 31%; in assay [2] (at 50.0 µM) it was 88% (active). In addition, the growth inhibition in assay [3] (setting [7]) was -27%; in assay [3] (setting [8]), 22%; in assay [3] (at 50.0 µM), 89% (active); in assay [4] (setting [7]), 7%; in assay [4] (setting [8]) it was 20%; in assay [4] (at 50.0 µM), 47.1%. For the same compound, the growth inhibition in assay [5] (setting [7]) is -4%; in assay [5] (setting [8]) it was 44%; in assay [5] (at 50.0 µM), 85.8% (active); in assay [6] (setting [7]), -9%; in assay [6] (setting [8]), 52%; in assay [6] (at 50.0 µM), 89.3% (active).
